This note sets out measurements from ChEMBL document CHEMBL2218924, “A broad activity screen in support of a chemogenomic map for kinase signalling research and drug discovery” (Biochem J, 2013).

The target of assay [1] is Death-associated protein kinase 1 (Homo sapiens) (UniProt P53355). The settings on record: at 10 µM.
The target of assay [2] is Death-associated protein kinase 2 (Homo sapiens) (UniProt Q9UIK4). Conditions: at 1 µM.
Assay [3] has the same target. The settings on record: at 10 µM.
Assay [4] has as its target T1, Serine/threonine-protein kinase DCLK2 (Homo sapiens) (UniProt Q8N568).
T1 sequence (whole entry): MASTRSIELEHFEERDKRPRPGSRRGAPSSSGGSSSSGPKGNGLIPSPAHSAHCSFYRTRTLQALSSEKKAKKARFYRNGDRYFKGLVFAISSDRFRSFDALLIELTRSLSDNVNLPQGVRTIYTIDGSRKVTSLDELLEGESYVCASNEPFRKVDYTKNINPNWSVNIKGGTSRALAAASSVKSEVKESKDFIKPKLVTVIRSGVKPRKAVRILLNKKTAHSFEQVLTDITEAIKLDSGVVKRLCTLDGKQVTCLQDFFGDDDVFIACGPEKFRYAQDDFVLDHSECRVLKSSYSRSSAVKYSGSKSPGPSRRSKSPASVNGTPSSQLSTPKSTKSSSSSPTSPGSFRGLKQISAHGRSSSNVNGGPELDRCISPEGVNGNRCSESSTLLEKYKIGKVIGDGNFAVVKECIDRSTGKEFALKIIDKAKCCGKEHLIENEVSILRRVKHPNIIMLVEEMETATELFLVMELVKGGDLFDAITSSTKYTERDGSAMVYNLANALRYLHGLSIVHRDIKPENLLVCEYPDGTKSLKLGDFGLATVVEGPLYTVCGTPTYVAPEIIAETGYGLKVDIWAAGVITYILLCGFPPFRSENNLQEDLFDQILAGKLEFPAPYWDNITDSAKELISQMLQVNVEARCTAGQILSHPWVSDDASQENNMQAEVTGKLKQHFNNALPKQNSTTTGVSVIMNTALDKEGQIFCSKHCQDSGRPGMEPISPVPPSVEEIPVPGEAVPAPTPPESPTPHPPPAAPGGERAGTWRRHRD
Conditions: at 1 µM.

Assay [5] has as its target T1, Serine/threonine-protein kinase DCLK2 (Homo sapiens). The settings on record: at 10 µM.
The target of assay [6] is T2, Discoidin domain-containing receptor 2 (Homo sapiens) (UniProt Q16832).
T2 sequence (whole entry): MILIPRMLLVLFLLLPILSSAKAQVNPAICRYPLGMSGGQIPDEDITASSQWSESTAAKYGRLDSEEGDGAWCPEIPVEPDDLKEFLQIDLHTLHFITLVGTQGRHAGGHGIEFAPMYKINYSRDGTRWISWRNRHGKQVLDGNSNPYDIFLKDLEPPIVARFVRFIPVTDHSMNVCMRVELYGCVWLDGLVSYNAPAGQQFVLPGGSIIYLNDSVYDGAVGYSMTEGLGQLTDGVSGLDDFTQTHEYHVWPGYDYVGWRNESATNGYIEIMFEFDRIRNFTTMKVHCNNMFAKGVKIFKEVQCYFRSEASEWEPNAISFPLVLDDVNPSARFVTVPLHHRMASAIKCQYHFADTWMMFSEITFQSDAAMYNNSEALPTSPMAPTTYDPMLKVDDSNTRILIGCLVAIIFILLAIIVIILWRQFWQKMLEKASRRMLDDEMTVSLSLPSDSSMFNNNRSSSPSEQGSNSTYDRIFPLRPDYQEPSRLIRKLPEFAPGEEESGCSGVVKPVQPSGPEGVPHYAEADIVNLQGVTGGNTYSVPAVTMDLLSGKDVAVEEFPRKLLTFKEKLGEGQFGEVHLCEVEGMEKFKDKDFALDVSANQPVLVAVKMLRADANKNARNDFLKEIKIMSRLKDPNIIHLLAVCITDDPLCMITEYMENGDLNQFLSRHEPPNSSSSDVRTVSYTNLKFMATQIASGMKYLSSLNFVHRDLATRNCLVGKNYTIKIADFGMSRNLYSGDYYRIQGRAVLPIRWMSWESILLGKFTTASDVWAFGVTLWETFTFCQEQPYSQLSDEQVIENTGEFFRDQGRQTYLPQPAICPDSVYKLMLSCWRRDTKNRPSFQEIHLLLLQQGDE
Conditions: at 1 µM.

In assay [7] the target is T2, Discoidin domain-containing receptor 2 (Homo sapiens). Conditions: at 10 µM.
Assay [8] concerns the target T3, Myotonin-protein kinase (Homo sapiens) (UniProt Q09013).
T3 sequence (whole entry): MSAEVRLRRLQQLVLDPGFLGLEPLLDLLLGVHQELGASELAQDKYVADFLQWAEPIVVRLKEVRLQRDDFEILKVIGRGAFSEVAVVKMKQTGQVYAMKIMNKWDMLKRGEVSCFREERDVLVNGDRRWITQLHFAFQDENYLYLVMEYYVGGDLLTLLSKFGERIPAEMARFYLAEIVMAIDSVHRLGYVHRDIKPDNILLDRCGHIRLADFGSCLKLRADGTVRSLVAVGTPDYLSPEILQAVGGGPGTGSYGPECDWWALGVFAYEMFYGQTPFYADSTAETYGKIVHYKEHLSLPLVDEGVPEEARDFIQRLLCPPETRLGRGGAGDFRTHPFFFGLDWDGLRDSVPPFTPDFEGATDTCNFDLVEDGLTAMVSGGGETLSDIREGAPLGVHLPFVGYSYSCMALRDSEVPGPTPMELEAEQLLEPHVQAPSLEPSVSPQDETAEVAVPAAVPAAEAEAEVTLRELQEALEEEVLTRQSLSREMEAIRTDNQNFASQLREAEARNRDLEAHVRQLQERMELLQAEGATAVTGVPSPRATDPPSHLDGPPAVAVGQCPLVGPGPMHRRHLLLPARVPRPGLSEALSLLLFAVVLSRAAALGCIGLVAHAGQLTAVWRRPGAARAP
Conditions: at 1 µM.

Assay [9] deals with T3, Myotonin-protein kinase (Homo sapiens). Conditions: at 10 µM.
The target in assay [10] is T4, Serine/threonine-protein kinase 17A (Homo sapiens) (UniProt Q9UEE5).
T4 sequence (whole entry): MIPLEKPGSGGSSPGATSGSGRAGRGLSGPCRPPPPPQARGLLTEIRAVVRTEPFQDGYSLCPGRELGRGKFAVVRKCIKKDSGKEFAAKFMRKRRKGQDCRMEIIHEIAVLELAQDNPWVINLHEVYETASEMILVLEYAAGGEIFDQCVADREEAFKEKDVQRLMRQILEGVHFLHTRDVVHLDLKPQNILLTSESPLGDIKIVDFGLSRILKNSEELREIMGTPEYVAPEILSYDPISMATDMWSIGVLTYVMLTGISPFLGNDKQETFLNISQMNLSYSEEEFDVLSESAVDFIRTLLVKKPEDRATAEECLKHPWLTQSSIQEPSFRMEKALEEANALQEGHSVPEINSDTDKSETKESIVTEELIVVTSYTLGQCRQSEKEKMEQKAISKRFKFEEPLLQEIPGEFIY
Conditions: at 1 µM.

Assay [11] addresses T4, Serine/threonine-protein kinase 17A (Homo sapiens). The settings on record: at 10 µM.
For assay [12], the target named is T5, Dual specificity tyrosine-phosphorylation-regulated kinase 2 (Homo sapiens) (UniProt Q92630).
T5 sequence (whole entry): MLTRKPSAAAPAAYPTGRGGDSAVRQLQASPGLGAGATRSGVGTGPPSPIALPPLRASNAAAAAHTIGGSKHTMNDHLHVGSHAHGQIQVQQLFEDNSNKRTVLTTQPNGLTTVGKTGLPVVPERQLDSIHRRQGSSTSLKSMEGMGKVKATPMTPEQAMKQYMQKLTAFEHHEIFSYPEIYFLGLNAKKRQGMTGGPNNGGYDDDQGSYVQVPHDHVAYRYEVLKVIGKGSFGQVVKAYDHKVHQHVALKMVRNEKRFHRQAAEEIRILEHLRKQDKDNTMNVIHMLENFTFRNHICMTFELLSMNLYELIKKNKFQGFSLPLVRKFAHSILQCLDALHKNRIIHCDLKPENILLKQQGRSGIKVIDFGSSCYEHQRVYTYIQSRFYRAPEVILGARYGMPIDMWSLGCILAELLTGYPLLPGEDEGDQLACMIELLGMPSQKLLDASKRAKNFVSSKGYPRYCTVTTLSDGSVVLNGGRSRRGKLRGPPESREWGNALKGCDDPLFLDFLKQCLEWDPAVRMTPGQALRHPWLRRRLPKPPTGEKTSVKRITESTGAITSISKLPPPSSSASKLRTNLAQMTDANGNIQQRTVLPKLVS
Conditions: at 1 µM.

Assay [13] concerns the target T5, Dual specificity tyrosine-phosphorylation-regulated kinase 2 (Homo sapiens). The settings on record: at 10 µM.
The target in assay [14] is Epidermal growth factor receptor (Homo sapiens) (UniProt P00533). Conditions: at 1 µM.
Sequence of Epidermal growth factor receptor (Homo sapiens) (P00533 whole entry): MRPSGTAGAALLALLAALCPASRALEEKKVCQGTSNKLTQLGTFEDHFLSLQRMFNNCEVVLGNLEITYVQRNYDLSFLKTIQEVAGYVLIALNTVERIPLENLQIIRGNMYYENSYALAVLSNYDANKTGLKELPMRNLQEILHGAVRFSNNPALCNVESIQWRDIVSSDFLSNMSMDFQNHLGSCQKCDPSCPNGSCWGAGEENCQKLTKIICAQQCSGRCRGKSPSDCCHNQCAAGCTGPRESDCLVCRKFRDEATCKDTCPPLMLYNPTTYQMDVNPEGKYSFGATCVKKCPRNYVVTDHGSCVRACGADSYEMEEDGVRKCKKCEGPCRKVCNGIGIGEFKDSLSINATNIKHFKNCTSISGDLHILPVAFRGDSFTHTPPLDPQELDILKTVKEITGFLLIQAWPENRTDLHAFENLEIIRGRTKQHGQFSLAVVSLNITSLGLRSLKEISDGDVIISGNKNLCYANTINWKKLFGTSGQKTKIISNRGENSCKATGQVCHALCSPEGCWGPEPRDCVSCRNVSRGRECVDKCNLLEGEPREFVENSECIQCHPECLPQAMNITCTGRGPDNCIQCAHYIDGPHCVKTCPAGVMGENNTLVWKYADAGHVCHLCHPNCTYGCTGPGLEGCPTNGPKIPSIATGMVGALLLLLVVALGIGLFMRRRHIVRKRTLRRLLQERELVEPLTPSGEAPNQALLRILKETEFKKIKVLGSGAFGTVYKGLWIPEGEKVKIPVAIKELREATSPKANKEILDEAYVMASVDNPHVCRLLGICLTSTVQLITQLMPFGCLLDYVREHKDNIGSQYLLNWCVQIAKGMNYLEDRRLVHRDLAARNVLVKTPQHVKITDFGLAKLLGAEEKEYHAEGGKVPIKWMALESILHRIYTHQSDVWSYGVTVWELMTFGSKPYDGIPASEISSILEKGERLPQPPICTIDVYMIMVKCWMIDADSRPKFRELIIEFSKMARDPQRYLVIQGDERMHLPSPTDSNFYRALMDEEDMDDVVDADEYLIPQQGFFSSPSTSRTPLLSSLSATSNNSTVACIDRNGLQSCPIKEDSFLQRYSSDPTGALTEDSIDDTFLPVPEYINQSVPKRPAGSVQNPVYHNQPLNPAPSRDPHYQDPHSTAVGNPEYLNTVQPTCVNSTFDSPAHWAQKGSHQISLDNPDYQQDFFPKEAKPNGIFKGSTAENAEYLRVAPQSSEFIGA
Assay [15] shares this target. Conditions: at 10 µM.
For assay [16], the target named is T6, Ephrin type-A receptor 1 (Homo sapiens) (UniProt P21709).
T6 sequence (whole entry): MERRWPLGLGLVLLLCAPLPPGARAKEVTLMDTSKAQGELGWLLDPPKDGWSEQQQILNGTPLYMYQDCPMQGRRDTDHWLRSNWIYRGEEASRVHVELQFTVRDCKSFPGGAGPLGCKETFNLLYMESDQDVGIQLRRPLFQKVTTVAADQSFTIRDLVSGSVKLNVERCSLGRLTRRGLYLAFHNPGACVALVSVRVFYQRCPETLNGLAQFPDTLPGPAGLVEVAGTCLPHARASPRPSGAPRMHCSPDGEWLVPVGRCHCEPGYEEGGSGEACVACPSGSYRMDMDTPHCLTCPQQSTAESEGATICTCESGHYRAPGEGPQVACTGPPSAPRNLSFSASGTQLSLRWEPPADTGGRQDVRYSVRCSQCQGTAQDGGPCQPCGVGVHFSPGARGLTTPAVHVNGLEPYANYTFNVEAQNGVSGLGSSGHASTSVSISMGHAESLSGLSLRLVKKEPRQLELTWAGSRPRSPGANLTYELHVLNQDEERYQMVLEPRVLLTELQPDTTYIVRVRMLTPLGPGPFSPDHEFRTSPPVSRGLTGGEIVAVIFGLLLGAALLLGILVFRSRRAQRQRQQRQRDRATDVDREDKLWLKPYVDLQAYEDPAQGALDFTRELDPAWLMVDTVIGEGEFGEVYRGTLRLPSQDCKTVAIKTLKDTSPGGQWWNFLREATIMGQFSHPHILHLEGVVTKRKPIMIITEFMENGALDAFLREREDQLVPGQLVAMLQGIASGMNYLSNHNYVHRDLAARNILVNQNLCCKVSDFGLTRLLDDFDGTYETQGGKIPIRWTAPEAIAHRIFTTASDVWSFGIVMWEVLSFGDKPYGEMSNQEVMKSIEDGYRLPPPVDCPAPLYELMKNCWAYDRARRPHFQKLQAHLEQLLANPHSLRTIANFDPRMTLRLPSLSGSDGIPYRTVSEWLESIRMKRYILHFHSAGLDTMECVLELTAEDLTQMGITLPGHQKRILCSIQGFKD
Conditions: at 1 µM.

The target in assay [17] is T6, Ephrin type-A receptor 1 (Homo sapiens). The settings on record: at 10 µM.
In assay [18] the target is Ephrin type-A receptor 2 (Homo sapiens) (UniProt P29317). The settings on record: at 1 µM.
Sequence of Ephrin type-A receptor 2 (Homo sapiens) (P29317 whole entry): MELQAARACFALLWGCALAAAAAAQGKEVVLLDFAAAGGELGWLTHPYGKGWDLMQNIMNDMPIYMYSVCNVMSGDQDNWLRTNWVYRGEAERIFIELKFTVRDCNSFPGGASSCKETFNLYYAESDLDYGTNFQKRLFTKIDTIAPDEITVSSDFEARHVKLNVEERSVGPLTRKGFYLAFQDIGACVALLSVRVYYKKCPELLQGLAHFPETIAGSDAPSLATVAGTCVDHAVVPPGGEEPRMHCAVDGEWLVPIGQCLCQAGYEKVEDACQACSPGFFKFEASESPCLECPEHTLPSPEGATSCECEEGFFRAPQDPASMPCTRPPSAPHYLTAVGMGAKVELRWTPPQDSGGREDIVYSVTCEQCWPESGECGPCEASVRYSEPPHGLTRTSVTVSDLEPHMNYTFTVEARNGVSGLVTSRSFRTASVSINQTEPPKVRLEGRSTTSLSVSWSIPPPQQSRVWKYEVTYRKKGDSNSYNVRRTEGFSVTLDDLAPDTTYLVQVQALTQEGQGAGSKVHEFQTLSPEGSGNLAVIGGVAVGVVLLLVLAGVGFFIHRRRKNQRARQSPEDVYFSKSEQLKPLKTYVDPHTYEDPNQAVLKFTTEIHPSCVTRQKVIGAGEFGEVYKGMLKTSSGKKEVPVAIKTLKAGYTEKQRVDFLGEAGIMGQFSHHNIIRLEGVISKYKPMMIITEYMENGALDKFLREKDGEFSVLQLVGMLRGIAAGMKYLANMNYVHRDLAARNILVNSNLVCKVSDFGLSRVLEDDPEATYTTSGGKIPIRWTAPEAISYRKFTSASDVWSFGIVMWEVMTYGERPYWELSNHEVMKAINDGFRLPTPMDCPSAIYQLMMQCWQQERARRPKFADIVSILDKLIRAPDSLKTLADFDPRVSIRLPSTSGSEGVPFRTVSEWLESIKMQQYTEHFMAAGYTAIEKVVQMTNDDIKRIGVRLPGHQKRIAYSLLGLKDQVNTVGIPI
For assay [19] the target is unchanged. The settings on record: at 10 µM.
Assay [20] has as its target T7, Ephrin type-A receptor 3 (Homo sapiens) (UniProt P29320).
T7 sequence (whole entry): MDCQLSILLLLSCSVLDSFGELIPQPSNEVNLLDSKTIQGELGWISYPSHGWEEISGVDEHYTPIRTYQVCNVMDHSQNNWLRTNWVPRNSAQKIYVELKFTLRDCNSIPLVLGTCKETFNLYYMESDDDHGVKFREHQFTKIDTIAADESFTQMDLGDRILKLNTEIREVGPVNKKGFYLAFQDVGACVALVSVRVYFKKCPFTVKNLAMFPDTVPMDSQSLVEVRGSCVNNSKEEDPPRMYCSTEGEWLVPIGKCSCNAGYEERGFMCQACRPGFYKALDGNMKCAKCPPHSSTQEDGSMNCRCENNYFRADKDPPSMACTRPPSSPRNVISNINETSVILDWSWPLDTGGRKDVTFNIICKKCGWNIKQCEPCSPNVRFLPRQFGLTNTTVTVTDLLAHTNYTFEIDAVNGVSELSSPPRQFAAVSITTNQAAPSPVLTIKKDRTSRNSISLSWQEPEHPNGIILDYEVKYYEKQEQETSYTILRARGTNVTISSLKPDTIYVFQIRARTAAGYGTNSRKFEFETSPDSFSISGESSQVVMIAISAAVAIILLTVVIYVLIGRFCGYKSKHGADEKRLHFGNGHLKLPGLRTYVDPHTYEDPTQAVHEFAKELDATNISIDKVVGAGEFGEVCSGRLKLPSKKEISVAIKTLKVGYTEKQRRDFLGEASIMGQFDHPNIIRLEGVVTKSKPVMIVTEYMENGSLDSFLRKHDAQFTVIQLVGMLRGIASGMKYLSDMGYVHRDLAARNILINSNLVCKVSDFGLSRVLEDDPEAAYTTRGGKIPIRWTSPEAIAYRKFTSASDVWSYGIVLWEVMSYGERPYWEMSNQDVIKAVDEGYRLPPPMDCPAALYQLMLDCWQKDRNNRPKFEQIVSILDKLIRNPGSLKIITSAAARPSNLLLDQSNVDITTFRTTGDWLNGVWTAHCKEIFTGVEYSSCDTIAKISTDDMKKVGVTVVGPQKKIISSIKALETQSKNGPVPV
Conditions: at 1 µM.

Sequence of Death-associated protein kinase 2 (Homo sapiens) (Q9UIK4 whole entry, looked up): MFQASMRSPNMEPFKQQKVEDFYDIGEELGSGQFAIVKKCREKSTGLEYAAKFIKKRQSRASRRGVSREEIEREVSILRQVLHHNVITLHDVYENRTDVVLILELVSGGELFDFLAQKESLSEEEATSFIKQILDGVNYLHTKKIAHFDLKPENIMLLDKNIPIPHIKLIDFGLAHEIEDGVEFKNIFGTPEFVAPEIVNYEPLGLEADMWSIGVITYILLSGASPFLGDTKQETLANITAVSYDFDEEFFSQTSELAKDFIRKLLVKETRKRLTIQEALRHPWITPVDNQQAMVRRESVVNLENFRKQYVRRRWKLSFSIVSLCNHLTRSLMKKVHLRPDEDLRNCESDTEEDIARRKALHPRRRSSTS
Sequence of Death-associated protein kinase 1 (Homo sapiens) (P53355 whole entry, looked up): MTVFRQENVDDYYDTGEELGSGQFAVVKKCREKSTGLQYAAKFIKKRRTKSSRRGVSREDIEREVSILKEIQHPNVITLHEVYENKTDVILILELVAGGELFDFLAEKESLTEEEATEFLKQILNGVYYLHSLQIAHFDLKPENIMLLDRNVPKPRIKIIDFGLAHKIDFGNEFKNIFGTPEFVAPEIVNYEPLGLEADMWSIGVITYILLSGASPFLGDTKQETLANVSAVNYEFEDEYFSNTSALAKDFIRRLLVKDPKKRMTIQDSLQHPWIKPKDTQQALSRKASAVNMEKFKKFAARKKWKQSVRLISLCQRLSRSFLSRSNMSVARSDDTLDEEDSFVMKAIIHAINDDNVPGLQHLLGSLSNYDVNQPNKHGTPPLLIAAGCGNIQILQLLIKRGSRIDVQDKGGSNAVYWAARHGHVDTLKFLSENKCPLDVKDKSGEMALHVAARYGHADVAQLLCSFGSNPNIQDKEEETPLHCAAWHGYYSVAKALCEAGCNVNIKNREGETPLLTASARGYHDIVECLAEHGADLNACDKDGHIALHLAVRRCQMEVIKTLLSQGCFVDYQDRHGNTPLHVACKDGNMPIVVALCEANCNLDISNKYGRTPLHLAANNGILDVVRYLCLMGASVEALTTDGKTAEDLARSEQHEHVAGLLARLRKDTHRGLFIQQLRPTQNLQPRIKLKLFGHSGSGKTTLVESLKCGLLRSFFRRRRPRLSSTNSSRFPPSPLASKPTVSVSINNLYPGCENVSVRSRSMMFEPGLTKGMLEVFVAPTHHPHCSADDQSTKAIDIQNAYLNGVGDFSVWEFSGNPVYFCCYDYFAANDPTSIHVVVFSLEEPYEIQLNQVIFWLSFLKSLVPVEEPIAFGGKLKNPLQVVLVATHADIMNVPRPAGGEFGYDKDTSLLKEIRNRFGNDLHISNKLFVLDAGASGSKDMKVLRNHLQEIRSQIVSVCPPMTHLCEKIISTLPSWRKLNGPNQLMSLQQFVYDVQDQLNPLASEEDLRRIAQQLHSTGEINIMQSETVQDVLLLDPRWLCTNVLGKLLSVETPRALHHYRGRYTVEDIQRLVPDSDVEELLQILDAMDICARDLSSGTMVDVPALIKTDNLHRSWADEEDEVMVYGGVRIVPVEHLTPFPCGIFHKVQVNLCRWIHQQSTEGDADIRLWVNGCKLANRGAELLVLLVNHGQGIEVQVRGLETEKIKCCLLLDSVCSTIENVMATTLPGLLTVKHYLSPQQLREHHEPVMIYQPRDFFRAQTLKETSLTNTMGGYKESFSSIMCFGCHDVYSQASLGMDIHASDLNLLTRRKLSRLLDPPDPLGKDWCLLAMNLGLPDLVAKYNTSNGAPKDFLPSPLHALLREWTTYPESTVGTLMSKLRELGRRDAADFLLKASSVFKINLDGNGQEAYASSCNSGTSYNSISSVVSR

By residual activity is commonly meant the signal under treatment as a percentage of the control signal. With `O=C(Nc1cccc(Nc2cc(Nc3cccc(C(F)(F)F)c3)ncn2)c1)C1CC1`, the residual activity came out at 100% in assay [1]; 91% in assay [2]; 91% in [3]; 92% in [4]; 109% in assay [5]; 81% in [6]. Moreover, the residual activity stood at 94% in assay [7]; 100% in [8]; 106% in assay [9]; 81% in assay [10]; 50% in [11]; 97% in assay [12]. The residual activity in [13] was 99%; in assay [14], -2%; in [15], -3%; in assay [16] it was 82%; in assay [17], 90%; in [18] it was 108%. In addition, the residual activity in assay [19] was 98%; in [20] it was 115%.
With `COc1ccc(S(=O)(=O)N(CCO)c2ccccc2CN(C)C/C=C/c2ccc(Cl)cc2)cc1`, the residual activity came out at 65% in assay [1]; 100% in [2]; 87% in [3]; 91% in assay [4]; 107% in assay [5]; 97% in assay [6]. Also, the residual activity in assay [7] is 97%; in assay [8] it was 99%; in [9], 89%; in assay [10], 95%; in [11], 87%; in assay [12] it was 100%. Also, the residual activity in [13] was 91%; in assay [16], 97%; in assay [17], 76%; in [18], 96%; in assay [19] it was 86%; in assay [20] it was 97%.
